High-throughput results (PubChem BioAssay)
Vaccinia Venus – vaccinia inhibition (Venus reporter) | Vaccinia virus Venus reporter expression, fluorescence | Potency, µM (series often up to 36.5 µM), inactives show at the top dose activity change, negative = inhibition, usual class: inhibitors | 0.46% of 330,000 active; calls by dose curve; tested in A549 cells; also: potency is read from the fitted curve at half-maximal effect; nearly all actives have a fitted effect of over 30% in size
Tb PYK inh – inhibitors of Trypanosoma brucei pyruvate kinase; 0.12% of 410,000 active; AID 624173; Q57TT1; Potency, µM (series often up to 76.8 µM), inactives show at the highest dose activity, negative = inhibition, hits mostly inhibitors; TbPYK enzyme, Kinase-Glo Plus ATP luminescence, 45 min; also: potency is read from the fitted curve at half-maximal effect; nearly all actives have a fitted effect of over 50% in size
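Assay buffer: 50 mM TEA pH 7.2, 100 mM KCl, 10 mM MgCl2, 0.05% BSA, 0.01% Tween-20. Pyruvate kinase from T. brucei plus substrate met compound, then ADP (130 uM final). Luminescence was read post 45 min RT.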
HCMV antiviral – human cytomegalovirus inhibition; HFF cells, HCMV-luciferase reporter, 72 h; hits give low values; activity change, negative = inhibition, % at 57.5 µM; 4.5% of 410,000 active; AID 1259415; in the data active = activity change below about -60%; inconclusive = no clear call, values can overlap the other calls; inactive = above about -39%
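Two compound doses tested in HFFs infected with HCMV-luciferase, MOI 1 PFU/cell, 72 h at 37C. Lysate luminescence read with OneGlo; data normalized against buffer-only and 10uM Salinomycin inhibitor controls.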
VACV mCherry inh – vaccinia inhibition (mCherry reporter); Vaccinia virus mCherry reporter infection, fluorescence; Potency, µM (top dose mostly 36.5 µM), for the others: top-dose activity change, negative = inhibition, actives largely listed as inhibitors; 0.63% of 310,000 active; AID 720579; calls by dose curve; tested in A549 cells; also: potency is read from the fitted curve at half-maximal effect; nearly all actives have a fitted effect of over 35% in size
LmPK inhibitor – inhibitors of Leishmania mexicana pyruvate kinase; Q27686; purified LmPK, Kinase-Glo ATP luminescence, 1 h; Potency, µM (doses to about 57.5 µM), inactives show at the top dose activity change, negative = inhibition, hits mostly inhibitors; 0.37% of 290,000 active; AID 1721; also: potency is read from the fitted curve at half-maximal effect
Target sequence (Q27686 whole entry, looked up): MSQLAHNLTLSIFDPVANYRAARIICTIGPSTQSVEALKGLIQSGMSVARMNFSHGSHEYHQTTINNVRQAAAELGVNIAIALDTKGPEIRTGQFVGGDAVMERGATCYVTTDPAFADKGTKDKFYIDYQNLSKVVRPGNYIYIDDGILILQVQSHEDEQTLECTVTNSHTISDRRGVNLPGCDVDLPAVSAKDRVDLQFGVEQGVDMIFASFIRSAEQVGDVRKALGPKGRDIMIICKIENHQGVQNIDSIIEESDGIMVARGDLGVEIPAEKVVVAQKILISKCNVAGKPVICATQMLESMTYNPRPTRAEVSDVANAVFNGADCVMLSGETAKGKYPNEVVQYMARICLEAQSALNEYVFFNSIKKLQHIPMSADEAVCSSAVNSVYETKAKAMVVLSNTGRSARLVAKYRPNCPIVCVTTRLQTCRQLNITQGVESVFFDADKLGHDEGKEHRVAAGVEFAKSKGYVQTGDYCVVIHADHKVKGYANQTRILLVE
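ATP generated from ADP (0.1 mM) and PEP (0.5 mM) by 0.1 nM LmPK over 1 h at room temperature (pH 7.2 imidazole buffer) was detected by coupled luciferase luminescence. Values were normalized to uninhibited and no-enzyme wells.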
Active calls of the source: *; ! = a repeat was not active; [ ] = dose if it differs, or a comment. Shown are actives, neighbours in structure and some others; about 5% of the full set was active somewhere. Unless noted, calls follow the shape of the dose curve; as a rule, active = well fitted curve in the direction sought with a large enough effect; inconclusive = small, poorly fitted or top-dose-only effect, or another doubt; inactive = no such curve, though single readings can be large; an effect the other way counts as inactive or inconclusive. % is scaled to controls: 0 for no effect and ±100 for the full control effect.

How did COc1ccccc1S(=O)(=O)Cc1ccc(C(=O)N2CCN(c3cccc(Cl)c3)CC2)o1 do in these assays?
Tb PYK inh: 8%; HCMV antiviral: -67*; LmPK inhibitor: -1%

How did Cc1ccc(C(=O)Nc2ccc3c(c2)N(C)C(=O)c2ccccc2S3)cc1F do in these assays?
Vaccinia Venus: inconclusive; Tb PYK inh: -4%; HCMV antiviral: -91*; VACV mCherry inh: inconclusive

How did Cc1cccc(NC(=O)C2CCCN(S(=O)(=O)c3ccc4c(c3)oc(=O)n4C)C2)c1 (stereo not given) do in these assays?
Vaccinia Venus: -19%; Tb PYK inh: -1%; HCMV antiviral: active!; VACV mCherry inh: -22%; LmPK inhibitor: 6%

How did Cc1ccc(N(C)S(=O)(=O)c2cccc(C(=O)Nc3nc4ccccc4[nH]3)c2)cc1 do in these assays?
Vaccinia Venus: inconclusive; Tb PYK inh: -1%; HCMV antiviral: -87*; VACV mCherry inh: -23%; LmPK inhibitor: -1%

Results for CN(C)C(=O)CSc1cnc2ccccc2n1 ?
Vaccinia Venus: -13%; Tb PYK inh: -4%; HCMV antiviral: 34; VACV mCherry inh: inactive; LmPK inhibitor: -8%

How did COc1nnc(-c2ccc(N3CCCCC3)c(NC(=O)c3ccccc3Cl)c2)c2ccccc12 do in these assays?
Vaccinia Venus: -16%[7.34 µM]; Tb PYK inh: 0%; HCMV antiviral: -99*; VACV mCherry inh: -14%[7.34 µM]

How did CN(Cc1cnc2nc(N)nc(N)c2n1)c1ccc(C(=O)N[C@@H](CCC(=O)O)C(=O)O)cc1 do in these assays?
Vaccinia Venus: 3.2µM*; Tb PYK inh: -7%; HCMV antiviral: -99*; VACV mCherry inh: 1µM*!

How did O=C(O)c1cccc(NC(=O)c2ccc3c(c2)C(=O)N(CC2CCCO2)C3=O)c1 (stereo not given) do in these assays?
HCMV antiviral: -108*; LmPK inhibitor: -11%

What do the screens show for `Cc1cccc(N(C(=O)c2snc(C(N)=O)c2N)C(C(=O)NC2CCCC2)c2ccco2)c1` (stereo not given)?
Vaccinia Venus: -3%; Tb PYK inh: 0%; HCMV antiviral: 15; VACV mCherry inh: -15%; LmPK inhibitor: 2%

How did Cc1ccc(CS(=O)Cc2ccc(C(=O)NCc3ccc(OC(C)C)cc3)o2)cc1 (stereo not given) do in these assays?
Vaccinia Venus: -9%; Tb PYK inh: -22%; HCMV antiviral: 0; VACV mCherry inh: inactive; LmPK inhibitor: 0%

What do the screens show for `O=Cc1cn(Cc2cccc([N+](=O)[O-])c2)c2ccccc12`?
Vaccinia Venus: -7%; Tb PYK inh: 6%; HCMV antiviral: inconclusive; VACV mCherry inh: inactive; LmPK inhibitor: -5%

Results for CC1CCCCC12NC(=O)N(CC(=O)c1ccc3c(c1)OCO3)C2=O (stereo not given) ?
Vaccinia Venus: -23%; Tb PYK inh: -2%; HCMV antiviral: 5; VACV mCherry inh: -24%

Results for CCN(CC)C(=O)c1ccc(-c2nnc(OC)c3ccccc23)cc1 ?
Vaccinia Venus: 0%[7.34 µM]; Tb PYK inh: -3%; HCMV antiviral: -66*; VACV mCherry inh: -12%[7.34 µM]; LmPK inhibitor: -4%

What do the screens show for `CSc1ccc(C2c3c(-c4ccccc4O)n[nH]c3C(=O)N2Cc2ccncc2)cc1` (stereo not given)?
Vaccinia Venus: -29%; Tb PYK inh: -2%; HCMV antiviral: -26; VACV mCherry inh: inconclusive

What do the screens show for `CCn1c(C)c(P(c2ccccc2)c2ccccc2)[n+]2ccccc12`?
Vaccinia Venus: -17%; Tb PYK inh: 0%; HCMV antiviral: -61*; VACV mCherry inh: -19%; LmPK inhibitor: 2%

What do the screens show for `COc1ccc(-c2c(-c3ccc(O)cc3O)n[nH]c2C(F)(F)F)cc1`?
Vaccinia Venus: 7%[7.34 µM]; Tb PYK inh: -3%; HCMV antiviral: -7; VACV mCherry inh: -5%[7.34 µM]; LmPK inhibitor: 1%

What do the screens show for `Cc1ccc(NC(=O)c2ccc3nccnc3c2)c(C)c1`?
Vaccinia Venus: -7%; Tb PYK inh: 5%; HCMV antiviral: -68*; VACV mCherry inh: inactive; LmPK inhibitor: 0%

What do the screens show for `O=C(COc1ccc(F)cc1)Nc1nnc(S(=O)(=O)N2CCc3ccccc32)s1`?
Vaccinia Venus: -10%; Tb PYK inh: -4%; HCMV antiviral: 1; VACV mCherry inh: -11%

What do the screens show for `CN(CP(=O)(O)C(O)c1ccccc1)S(C)(=O)=O` (stereo not given)?
Vaccinia Venus: 11%; Tb PYK inh: 3%; HCMV antiviral: -88*; LmPK inhibitor: 9%

What do the screens show for `NC(=O)CC(NC(=O)Cc1cccc2ccccc12)c1ccc(NC2CCN(Cc3ccccc3)CC2)c([N+](=O)[O-])c1` (stereo not given)?
Vaccinia Venus: -16%; Tb PYK inh: 0%; HCMV antiviral: -13; VACV mCherry inh: -29%; LmPK inhibitor: 0%

How did N#Cc1cc(Oc2ccc3ccccc3c2)c(-n2nnc3ccccc32)cc1C#N do in these assays?
Tb PYK inh: 0%; HCMV antiviral: -65*; LmPK inhibitor: 2%

How did Cc1cc(N2CCCC2=O)ccc1S(=O)(=O)NCCOc1ccccc1 do in these assays?
Vaccinia Venus: -5%; Tb PYK inh: -8%; HCMV antiviral: -68*; VACV mCherry inh: -13%; LmPK inhibitor: 2%

Results for COc1ccc2nc(NC(=O)c3ccc([N+](=O)[O-])o3)sc2c1 ?
Vaccinia Venus: inconclusive; Tb PYK inh: -6%; HCMV antiviral: -27; VACV mCherry inh: inconclusive; LmPK inhibitor: 2%

What do the screens show for `CCOc1ccccc1NC(=O)CSc1nccn1-c1ccc(Cl)cc1`?
Vaccinia Venus: -8%; Tb PYK inh: -7%; HCMV antiviral: -72*; VACV mCherry inh: -1%

How did COc1ccc(-c2nc3cc(C)ccc3cc2CN(C(=O)c2cccs2)C2CC2)cc1OC do in these assays?
Vaccinia Venus: -11%; VACV mCherry inh: -16%

Results for Nc1c(N(Cc2ccccc2)C(=O)COc2ccc([N+](=O)[O-])cc2)c(=O)[nH]c(=O)n1Cc1ccccc1 ?
Tb PYK inh: 1%; HCMV antiviral: -97*

How did O=C(Nc1cccc(C(F)(F)F)c1)Nc1ccc2snnc2c1 do in these assays?
Vaccinia Venus: inconclusive; Tb PYK inh: -8%; HCMV antiviral: -105*; VACV mCherry inh: inconclusive

What do the screens show for `CCCCCn1c(=N)n(CC(O)COc2cccc(C)c2)c2ccccc21` (stereo not given)?
Vaccinia Venus: 10µM*; Tb PYK inh: -2%; HCMV antiviral: -105*; VACV mCherry inh: 10µM*

Results for Cc1cccc(Cn2ccn(Cc3ccc(Cl)cc3)c(=O)c2=O)c1 ?
Vaccinia Venus: -5%; Tb PYK inh: -13%; HCMV antiviral: -62*; VACV mCherry inh: -2%
